From PubChem
Pf growth 48h – Primary qHTS for delayed death inhibitors of the malarial parasite plastid, 48 hour incubation; hit rate 5.9% among 310,000; Potency, µM (highest dose often 28.7 µM), for inactives: top-dose activity change, negative = inhibition, hits mostly inhibitors; P. falciparum luciferase growth in erythrocytes, 48 h; active means well fitted inhibition curve with a large enough effect; inconclusive means small, poorly fitted or top-dose-only effect, or another doubt; inactive means no such curve, though single readings can be large or run the other way; further: potency means the concentration at half of the fitted maximal effect; on the % scale 0 is the no-effect control and ±100 the full control effect
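Erythrocytes infected with P. falciparum carrying an integrated firefly luciferase reporter (2% hematocrit, 0.1% parasitemia final) were exposed to compounds in RPMI 1640 with 0.5% Albumax at 37 C, 5% CO2. Growth inhibition was scored as reduced luminescence.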
Cycloheximide cs – Cycloheximide Counterscreen for Small Molecule Inhibitors of Shiga Toxin; hit rate 12% among 300,000; max response, %; cell reporter, cycloheximide protein synthesis inhibition counterscreen; in the data active means max response mostly above about 13%, no sharp cut-off; inactive means mostly below about 14%; further: read at 38.3 µM for the half of the compounds with a filed dose; 0% is about no effect
Pf growth 96h – Primary qHTS for delayed death inhibitors of the malarial parasite plastid, 96 hour incubation; P. falciparum luciferase reporter growth, 96 h; hit rate 6.9% among 320,000; Potency, µM (doses to about 28.7 µM), for inactives: top-dose activity change, negative = inhibition, most hits filed as inhibitors; active means well fitted inhibition curve with a large enough effect; inconclusive means small, poorly fitted or top-dose-only effect, or another doubt; inactive means no such curve, though single readings can be large or run the other way; further: potency means the concentration at half of the fitted maximal effect; on the % scale 0 is the no-effect control and ±100 the full control effect
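Luminescence readout: decreased luciferase signal marks inhibited growth of reporter-expressing P. falciparum in infected red cells (2% hematocrit, 0.05% parasitemia final), exposed to compound two generations (96 h, 37 C, 5% CO2).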
Shiga toxin inh – A qHTS for Small Molecule Inhibitors of Shiga Toxin; Vero cells, Shiga toxin protein synthesis inhibition reporter; inhibition, % at 38.7 µM; hit rate 9.2% among 290,000; AID 2315, 2010; in the data active means inhibition mostly above about 28%, no sharp cut-off; inactive means mostly below about 43%; further: 0% is about no effect
SARS PLpro yeast – qHTS of Yeast-based Assay for SARS-CoV PLP. S. cerevisiae expressing SARS-CoV PLpro, growth rescue. Potency, µM (doses to about 32.9 µM), inactives show at the top dose activity, positive = growth rescue, actives largely listed as activators. hit rate 0.19% among 330,000; further: potency means the concentration at half of the fitted maximal effect; 0% is about no effect; nearly all actives have a fitted effect of over 55% in size
NS1 inh – qHTS Assay for Inhibitors of Influenza NS1 Protein Function. hit rate 0.4% among 270,000. AID 2326, 2010. Potency, µM (top dose mostly 46.1 µM), inactives show at the highest dose activity, positive = more growth; further: potency means the concentration at half of the fitted maximal effect; actives are rising curves; nearly all actives have a fitted effect of over 50% in size
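Read-out: OD600 growth recovery of NS1-expressing budding yeast. Cells grown overnight at 30C in -URA glucose medium, washed, resuspended and diluted 1:100 in 2% galactose assay medium, pH 6.0. Same strain lacking NS1 served as positive control.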
Numbers without * were called inactive; i = inactive; ? = inconclusive; · = not tested or not shown; [ ] = dose if it differs, or a comment. Shown are actives, neighbours in structure and some others; about 21% of the full set was active somewhere. Unless noted, the call rests on the fitted dose curve.

SMILES	Pf growth 48h	Cycloheximide cs	Pf growth 96h	Shiga toxin inh	SARS PLpro yeast	NS1 inh
CCN(CC(=O)Nc1c(C(=O)OC)[nH]c2ccccc12)c1ccc2c(c1)OCO2	10.4µM*	3.7	?	7.7	-6.5%	17.0%
CCCn1nnc(NC(=O)c2ccc(Cl)cc2Cl)n1	188.8%	45.0*	?	112.9*	-2.8%	6.6%
CCN(CC)CCCNc1nc2ccccc2c2nc(-c3ccncc3)nn12	6.57µM*	-2.5	4.15µM*	-6.4	1.3%	2.4%
Cn1c(O)c(C2=c3ccccc3=NC2=O)sc1=Nc1ccc(Cl)cc1	22.3%	7.0*	-5.2%	7.1	5.1%	10.9%
CC[C@@]1(O)C[C@H](O[C@H]2C[C@@H](N(C)C)[C@@H](O[C@H]3C[C@@H](O)[C@@H](O[C@H]4CCC(=O)[C@@H](C)O4)[C@@H](C)O3)[C@@H](C)O2)c2c(cc3c(c2O)C(=O)c2c(O)cccc2C3=O)[C@H]1C(=O)OC	0.0849µM*	·	0.0601µM*	·	·	·
COc1ccc(S(=O)(=O)N(CC(=O)NCc2ccco2)c2ccc(C)cc2)cc1OC	-1.6%	16.7	-1.9%	6.8	15.1%	18.7%
Cc1ccc(NC(=O)Nc2ccc(F)c(Cl)c2)cc1	-72.5%	30.5*	-6.1%	81.6*	-2.3%	-40.7%
Cc1cc(C)c2sc(N(CCCN(C)C)C(=O)c3ccc(S(=O)(=O)N(C)C4CCCCC4)cc3)nc2c1	10.4µM*	·	?	·	8.3%	·
CC(C)c1nc(N2CCN(C(=O)c3ccccc3)CC2)c(C#N)c2c1COC(C)(C)C2	10.4µM*	-3.5	231.0%	-6.8	-1.6%	-67.2%
CN(CCNC(=O)C1CC(=O)N(C2CCCC2)C1)Cc1ccccc1 (centres undefined)	·	·	·	·	·	12.2%
Cn1c(/C=N/O)nc2ccccc21	29.1%	12.1	26.6%	18.7	-0.2%	0.2%
CC(=O)c1ccc(NC(=O)C2CCCN(S(=O)(=O)c3c(C)[nH]c(=O)[nH]c3=O)C2)cc1 (centres undefined)	157.2%	19.1	4.15µM*	1.1	-0.4%	·
CCc1ccc(NC(=O)c2ccccc2Br)cc1	i	34.6*	i	61.0*	-7.1%	·
CC(=O)N1CCOc2ccc(S(=O)(=O)NCc3ccc(Cl)cc3)cc21	1.1%	9.2	-4.7%	-3.6	0.0%	13.4%
COc1cc2c(cc1OC)CN(C(=O)/C=C/c1ccc(F)cc1)CC2	?	-6.8	?	-3.9	-5.6%	3.5%
O=C(NNC(=S)Nc1ccc(Cl)c(Cl)c1)c1ccccn1	2.33µM*	36.5*	?	87.3*	-4.1%	-52.4%
Cn1c(CCC(=O)Nc2cc(S(C)(=O)=O)ccc2Cl)nc2cc(S(=O)(=O)N3CCOCC3)ccc21	0.4%	·	-4.0%	·	0.7%	·
O=C(NCc1ccccn1)c1ccc(OC2CCN(Cc3ccc(CO)o3)CC2)cc1	30.0%	-2.2	-28.0%	-10.5	-0.4%	-9.0%
Cn1cccc1CNC(=S)Nc1ccccc1Cl	-7.0%	13.3	?	18.2	4.0%	·
CC1CN(C(=O)Nc2ccc(Br)cc2Cl)CC(C)O1 (centres undefined)	-12.6%	0.8	?	-0.6	-0.2%	-0.2%
CCC(C)[C@H](NC(=O)NCCCn1ccnc1)C(=O)OC (some centres undefined)	-6.3%	1.4	25.9%	-8.7	12.8%	13.5%
COc1ccc(Nc2nccc3c2nnn3C)cc1	196.8%	45.4*	225.5%	96.8*	-17.6%	0.6%
Cc1ccc(Nc2nc(-c3cccnc3)nc3ccccc23)cc1	14.7µM*	1.1	5.2%	10.8	5.4%	8.6%
CC(Oc1ccc(Br)cc1)C(=O)Nc1cc(Cl)ccc1N1CCN(C)CC1 (centres undefined)	11.7µM*	·	11.7µM*	·	-2.0%	·
Cc1nc(N)sc1-c1csc(NCc2ccccc2)n1	?	4.9	?	14.6	5.8%	?
SMILES	Pf growth 48h	Cycloheximide cs	Pf growth 96h	Shiga toxin inh	SARS PLpro yeast	NS1 inh
CCOC(=O)[C@@H]1[C@H]2COc3ccccc3[C@H]2N2C(=O)N(c3ccc(Cl)cc3)C(=O)[C@]12C	13.1µM*	1.0	8.28µM*	-3.1	-10.4%	-11.9%
CCc1cc(-c2n[nH]c(C)c2-c2ccccc2Cl)c(O)cc1OC	?	31.6*	-14.0%	80.1*	-11.1%	-0.5%
[O-]C1=N/[N+](=C/c2ccccc2Cl)CC1	4.3%	-2.2	14.5%	-8.4	-2.9%	7.9%
COc1ccc(CC(=O)Nc2ccc(-c3cn4ccc(C)cc4n3)cc2)cc1	-55.6%	15.6*	·	15.8	-8.9%	0.2%
OC(CN1CCN(C(c2ccccc2)c2ccccc2)CC1)c1ccc(Br)cc1 (centres undefined)	·	-3.9	1.31µM*	11.3	3.5%	4.0%
COc1cc(/C=N/NC(=O)Cn2ccc(C(F)(F)F)n2)cc(OC)c1OC	0.0%	-2.6	-2.7%	1.3	-1.8%	·
O=C(O)[C@H](Cc1ccc(O)c([N+](=O)[O-])c1)N1C(=O)c2ccccc2C1=O	·	·	·	·	·	-8.1%
COc1cc(NC(=O)c2ccc3nsnc3c2)cc(OC)c1OC	17.8%	-1.2	-15.5%	-2.0	-2.9%	-0.1%
Cc1ccc(NC2c3ncccc3C(=O)N2Cc2cccs2)cc1 (centres undefined)	-1.7%	2.5	17.0%	-12.9	1.2%	·
CCC1(c2ccc(O)cc2)NC(=O)NC1=O (centres undefined)	·	-6.7	·	-11.1	·	·
Cc1sc(N)nc1-c1ccc2c(c1)OCCO2	22.9%	17.5*	?	52.6*	-3.0%	-13.3%
Cc1nc(-c2ccccc2)nc2sc(C(=O)c3ccc(F)cc3)c(N)c12	35.5%	2.1	73.9%	-9.6	0.1%	2.1%
Cc1[nH]c2ccccc2c1C(=O)CN1C(=O)NC2(CC(C)CC(C)(C)C2)C1=O (centres undefined)	?	-1.6	10.4µM*	-3.2	7.2%	-0.3%
Nc1c(C(=O)N2CCOCC2)oc2ccccc12	12.0%	18.2*	?	15.4	-1.4%	-2.9%
COc1cccc(NC(C)C(=O)Nc2cc([N+](=O)[O-])ccc2Cl)c1 (centres undefined)	-25.8%	14.5	14.7µM*	8.4	-10.5%	·
CC1(C)O[C@H]2CC(=O)OC[C@]23[C@H]2CC[C@@]4(C)[C@H](c5ccoc5)OC(=O)[C@H]5O[C@]54[C@]2(C)[C@@H](O)C[C@@H]13	-4.7%	·	36.7%	·	0.7%	·
COc1cnn(-c2cc(Oc3ccc(C)cc3)ncn2)c(=O)c1Cl	·	-1.1	-2.9%	-6.0	-6.3%	-7.5%
COCC(=O)n1nc(-c2ccc(C)cc2)nc1NCc1ccc(F)cc1	0.0%[5.75 µM]	12.2*	1.0%	86.1*	-0.9%	·
O=C(NNC(=O)C1CCN(C(=O)Nc2ccccc2)CC1)c1ccc([N+](=O)[O-])cc1	-5.8%	·	0.6%	·	5.6%	·
CSc1ccccc1NC(=O)CN(C)CC(=O)NCC(=O)Nc1ccc(F)cc1	0.0%	·	-2.2%	·	-6.9%	·
COc1cc2c(cc1OC)CN(C(=O)/C=C/c1cc(OC)c(OC)c(OC)c1)CC2	2.62µM*	4.4	4.65µM*	-4.8	-0.9%	-8.5%
COc1ccccc1C(=O)OCC(=O)NC(=O)NC1CCCCC1	0.9%	·	-12.1%	·	0.0%	·
CCCn1nnc(NC(=O)/C=C/c2ccccc2)n1	0.0%	16.7*	14.7%	51.9	-0.7%	-8.2%
